Pf growth 48h: P. falciparum growth inhibition at 48 hours (one generation) | P. falciparum luciferase growth in erythrocytes, 48 h | Potency, µM (doses to about 28.7 µM), for the others: top-dose activity change, negative = inhibition, hits mostly inhibitors | 5.9% of 310,000 active; further: potency means the concentration at half of the fitted maximal effect; on the % scale 0 is the no-effect control and ±100 the full control effect
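Luciferase-expressing parasites in RBCs, 2% Hct / 0.1% parasitemia final; RPMI 1640 + 0.5% Albumax; 37 C, 5% CO2, one generation; luminescence read-out, lower signal = inhibition.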
Pf growth 96h: inhibits malaria parasite growth, 96 h | P. falciparum luciferase reporter growth, 96 h | Potency, µM (doses to about 28.7 µM), for inactives: top-dose activity change, negative = inhibition, hits mostly inhibitors | 6.9% of 320,000 active; further: potency means the concentration at half of the fitted maximal effect; on the % scale 0 is the no-effect control and ±100 the full control effect
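Erythrocytes infected with luciferase-expressing P. falciparum were dispensed at 2% hematocrit and 0.05% parasitemia (final), then incubated with compounds 96 hours at 37 C in 5% CO2. Luminescence after detection reagent addition reported growth.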
NS1 function inh: influenza NS1 inhibition | Potency, µM (doses to about 46.1 µM), for inactives: at the highest dose activity, positive = more growth | AID 2326 | 0.4% of 270,000 active; calls by dose curve; further: potency means the concentration at half of the fitted maximal effect; actives are rising curves; nearly all actives have a fitted effect of over 50% in size
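In this qHTS, NS1 from influenza A is expressed in budding yeast, where it slows growth. Cells are switched from glucose to 2% galactose medium (pH 6.0, -URA), treated with compound, and growth recovery is read at OD600.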
Cycloheximide cs: counter-screen for Shiga toxin inhibitors: cycloheximide protein synthesis inhibition; cell reporter, cycloheximide protein synthesis inhibition counterscreen; max response, %; 12% of 300,000 active; in the data active means max response mostly above about 13%, no sharp cut-off; inactive means mostly below about 14%; further: read at 38.3 µM for the half of the compounds with a filed dose; 0% is about no effect
Shiga toxin inh: inhibitors of Shiga toxin in Vero cells; Vero cells, Shiga toxin protein synthesis inhibition reporter; inhibition, % at 38.7 µM; 9.2% of 290,000 active; in the data active means inhibition mostly above about 28%, no sharp cut-off; inactive means mostly below about 43%; further: 0% is about no effect
An asterisk follows results filed as active; i = inactive; ? = inconclusive; / = not tested or not shown; + = active, no number. A selection: hits, their analogues and other compounds. The true share with any hit is near 21%. Unless noted, the call rests on the fitted dose curve; in most records, active means well fitted inhibition curve with a large enough effect; inconclusive means small, poorly fitted or top-dose-only effect, or another doubt; inactive means no such curve, though single readings can be large or run the other way.

SMILES	Pf growth 48h	Pf growth 96h	NS1 function inh	Cycloheximide cs	Shiga toxin inh
CCCCN(c1nc2ccccc2nc1Cl)S(=O)(=O)c1ccc(C)cc1	?	?	4%	-6	34
Cn1cccc1C1Nc2ccccc2NC2=C1C(=O)CC(C)(C)C2 (centres undefined)	20%	17%	-2%	31*	64
Cc1c(NS(=O)(=O)c2ccc(N(C)C3CCCCC3)c([N+](=O)[O-])c2)c(=O)n(-c2ccccc2)n1C	?	10µM*	13%	-1	-4
COCCN(C(=O)COC(=O)COc1ccc(Cl)c(C)c1)c1c(N)n(Cc2ccccc2)c(=O)[nH]c1=O	1%	6%	-2%	1	-7
CCCc1cc(=O)[nH]c(SCCc2ccccc2)n1	17%	9.3µM*	-2%	12*	30
COc1ccc(C(=O)c2coc3ccc(O)c(CN4CCCCC4)c23)cc1	7.4µM*	57%	-16%	23	42
O=C(Cc1cccs1)OCC(=O)c1ccco1	15%	31%	10%	-2	20
O=C(Nc1nnc(SCC(=O)N2CCOCC2)s1)c1ccccc1	68%	98%	21%	22*	13
CC(=O)Nc1ccc2nc(CN3CCN(Cc4ccc(F)cc4)C(CCO)C3)ccc2c1 (centres undefined)	?	?	2%	9	-3
Cc1nn(CC(=O)N2CCC(N3CCCCC3)CC2)c(=O)c2c1sc1ccccc12	-1%	7%	-5%	-5	-17
Cc1csc(=NC(=O)c2ccccc2)n1C	i	i	-10%	50*	83*
O=C1CC(C(=O)N2CCN(c3ccccc3O)CC2)CN1Cc1ccccc1 (centres undefined)	-8%	?	/	/	/
COc1ccccc1OCCn1c(CO)nc2ccccc21	9%	23%	-1%	7	-4
Cc1cccc(NC(=O)c2ccc3nccnc3c2)n1	64%	-17%	-15%	49*	46*
CCOC(=O)c1ccc(Oc2nc(NC)nc(SC)n2)cc1	3.7µM*	/	-7%	-8	-20
CN[C@@H](CC(C)C)C(=O)N[C@@H]1C(=O)N[C@H](CC(N)=O)C(=O)N[C@@H]2C(=O)N[C@H]3C(=O)N[C@H](C(=O)N[C@H](C(=O)O)c4cc(O)cc(O)c4-c4cc3ccc4O)[C@H](O)c3ccc(c(Cl)c3)Oc3cc2cc(c3O[C@H]2O[C@@H](CO)[C@@H](O)[C@@H](O)[C@@H]2O[C@@H]2C[C@](C)(N)[C@H](O)[C@H](C)O2)Oc2ccc(cc2Cl)[C@@H]1O	-7%	-11%	/	/	/
Cc1cc2oc(=O)cc(CN3CCOCC3)c2cc1O	18%	22%	1%	-2	-3
O=C(CCN1C(=O)S/C(=C\c2ccc(F)cc2)C1=O)Nc1ccc(O)cc1C(=O)O	9%	?	7%	5	14
Cc1cc(C)cc(N2C(=O)CN(Cc3sccc3C)C2=S)c1	9.3µM*	?	17%	-3	2
Cc1ccc(C(=O)Nc2cccc(C(=O)N/N=C/c3ccc(F)cc3)c2)cc1	53%	?	14%	27*	58*
CCN(CC)S(=O)(=O)c1ccc(/C=C/C(=O)Nc2ccc(Br)cc2F)cc1	12µM*	5.2µM*	6%	1	1
Cc1ccc(C)c(NCC(O)c2ccccc2)c1 (centres undefined)	-9%	3%	4%	-1	14
COc1ccc(CCNC(=O)c2cc3c(=O)n4cccc(C)c4nc3n(Cc3ccco3)c2=N)cc1OC	13µM*	1.7µM*	?	14	11
O=C(Nc1ccc2c(c1)OCO2)c1cccs1	53%	7%	-40%	61*	197*
CSc1nc2ncc(-c3ccsc3)c(N)n2n1	35%	60%	/	49*	62*
SMILES	Pf growth 48h	Pf growth 96h	NS1 function inh	Cycloheximide cs	Shiga toxin inh
Cc1oc(/N=C/c2ccc(O)cc2O)c(C#N)c1C	-2%	3%	/	37*	117*
COc1ccccc1CNC(=O)CCCNC(=O)c1ccc(Cl)cc1	-5%	0%	-10%	8	6
COCC(C)n1c(C)cc(C(=O)COc2ccc(N(C)S(=O)(=O)c3ccc(NC(C)=O)cc3)cc2)c1C (centres undefined)	4.7µM*	1.3µM*	/	/	/
Cc1ccc(Nc2nnc(SCC(=O)Nc3cc(C(=O)O)ccc3C)s2)c(C)c1	-7%	5%	6%	-2	22
O=C(CCc1nc2ccccc2s1)Nc1ccccc1	6%	16%	-16%	11*	22
CCCn1c(=N)c(C(=O)NC2CCCC2)cc2c(=O)n3cccc(C)c3nc21	1.9µM*	?	-7%	-2	-7
O=C(COC(=O)COc1ccc(Cl)cc1)NC1CCCCCC1	6%	31%	/	/	/
Cc1cc(NC(=O)CSc2ccc3nnc(-c4cccc(F)c4)n3n2)no1	1.9µM*	?	-1%	11	-9
CCOC(=O)c1c(S(=O)(=O)N2CCCC(C(=O)Nc3cccc(C)n3)C2)c(C)n(C)c1C (centres undefined)	?	?	9%	2	0
CCN1C(=O)C(CC(=O)Nc2cccc(C(C)=O)c2)S/C1=N\c1ccccn1 (centres undefined)	19%	-11%	0%	1	18
CC(C)N1CCC(NC(=O)Nc2ccc3c(c2)OCO3)CC1	51%	-6%	6%	29*	28
CCOc1ccc(N2C(=O)Nc3ccc(Br)cc3C2(O)C(=O)NCCN(C)C)cc1 (centres undefined)	-8%	1.9µM*	-3%	-2	2
Cc1cc(C(=O)N2CCN(S(=O)(=O)c3ccccc3F)CC2)c(C)o1	24%	-1%	4%	-1	11
O=C(C[n+]1ccc(-c2nnc3n2CCC3)cc1)c1ccc(Cl)c(Cl)c1	5%	?	?	3	6
COc1cccc(NC(=O)CCc2nc(-c3cccs3)no2)c1	?	?	-11%	6	4
Cc1cccc(OCC(=O)Nc2cc(NC(=O)COc3cccc(C)c3C)cc(C(=O)O)c2)c1C	-2%	?	13%	9	14
CCOc1ccc2nc(NC(=O)c3cccnc3)sc2c1	56%	39%	-7%	75*	122*
Cc1ccc(-n2ncc3c2CCCC3NC(=O)CSc2ccccn2)cc1C (centres undefined)	-13%	-2%	4%	6	22
O=c1[nH]c2ccccc2n1Cc1ccc(Cl)cc1	12%	/	-5%	-8	-19
CC(=O)Nc1ccc(NC(=O)CCCCCN2C(=O)c3ccccc3C2=O)cc1	/	-12%	12%	0	-5
COc1ccc(C2CC(c3ccccc3)=NN2c2ccccc2)c(C(=O)O)c1OC (centres undefined)	-17%	-12%	/	1	-4
Cc1ccc(NC(=O)c2nnn(CC(=O)Nc3ccc4c(c3)OCO4)c2N)cc1C	23%	0%	1%	21*	23
CCOC(=O)Cc1cc(=O)[nH]c(/N=C(\N)Nc2ccc(C)c(C)c2)n1	-2%	6%	4%	2	-6
COc1ccc(/C=C2\SC(=O)N(CC(=O)NCCCn3ccnc3)C2=O)cc1	85%	40%	-5%	65*	19*
CCOc1ccc(-n2nc3c(=O)n(CCN4CCCCC4)nc(C)c3c2C)cc1	-3%	-26%	-6%	-3	16

Screening results (PubChem)
